IDE exosite FP = insulin-degrading enzyme (human) exo-site inhibition | P14735 | purified IDE, FL-6b probe fluorescence polarization; active compounds read low | z-score at 20 µM | 17,000 tested, 6.3% active | AID 1259349;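 active = z-score of -3 or lower, meaning strong loss of probe binding signal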;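 note: His-tagged human IDE residues 42-1019 made in E. coli with 30 nM FL-6b probe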
Target sequence (P14735 42-1019 limits assumed): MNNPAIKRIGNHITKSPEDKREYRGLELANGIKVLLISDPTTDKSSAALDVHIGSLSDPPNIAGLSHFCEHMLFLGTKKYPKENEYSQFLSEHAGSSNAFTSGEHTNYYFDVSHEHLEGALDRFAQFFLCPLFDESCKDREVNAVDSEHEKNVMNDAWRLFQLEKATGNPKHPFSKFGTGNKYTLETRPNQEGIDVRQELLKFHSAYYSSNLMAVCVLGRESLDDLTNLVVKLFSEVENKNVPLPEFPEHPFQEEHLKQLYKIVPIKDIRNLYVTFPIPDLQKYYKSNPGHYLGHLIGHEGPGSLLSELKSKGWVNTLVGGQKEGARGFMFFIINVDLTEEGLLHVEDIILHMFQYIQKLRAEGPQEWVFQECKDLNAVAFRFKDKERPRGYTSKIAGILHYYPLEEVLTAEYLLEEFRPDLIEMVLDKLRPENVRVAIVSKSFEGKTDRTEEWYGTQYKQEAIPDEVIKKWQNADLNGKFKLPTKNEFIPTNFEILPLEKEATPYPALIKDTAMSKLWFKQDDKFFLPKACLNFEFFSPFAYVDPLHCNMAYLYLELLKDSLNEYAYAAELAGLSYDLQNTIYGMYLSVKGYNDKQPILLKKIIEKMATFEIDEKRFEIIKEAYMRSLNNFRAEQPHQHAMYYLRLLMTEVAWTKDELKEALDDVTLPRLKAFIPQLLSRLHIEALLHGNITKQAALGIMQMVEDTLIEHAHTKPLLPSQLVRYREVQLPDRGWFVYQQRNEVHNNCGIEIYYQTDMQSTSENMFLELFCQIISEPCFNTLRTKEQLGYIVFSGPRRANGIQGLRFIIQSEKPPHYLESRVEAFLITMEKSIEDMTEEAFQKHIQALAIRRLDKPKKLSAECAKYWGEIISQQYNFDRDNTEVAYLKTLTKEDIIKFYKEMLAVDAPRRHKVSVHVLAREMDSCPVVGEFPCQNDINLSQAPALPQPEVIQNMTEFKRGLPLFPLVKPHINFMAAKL
Each line names hits and unclear results; the compound was inactive in the other large screens. The entries come from a sample that favours hits as a whole.

CCN1CC(=O)N2[C@@H](CO)[C@H](c3ccc(Br)cc3)[C@@H]2C1	none
CN1C(=O)c2cc(NC(=O)Nc3ccccc3F)ccc2OC[C@@H]2O[C@@H](CC(=O)NCCc3ccncc3)CC[C@H]21	none
Cc1noc(C)c1NC(=O)N(C)C[C@H]1OCCCC[C@H](C)Oc2ccc(NC(=O)Nc3ccc(C(F)(F)F)cc3)cc2C(=O)N([C@H](C)CO)C[C@@H]1C	none
O=C(c1cnccn1)N1CC(=O)N2[C@H](CO)[C@@H](c3ccc(C#CC4CCCCC4)cc3)[C@H]2C1	none
O=C(Cc1ccccc1)N1CC(=O)N2[C@@H](CO)[C@H](c3ccc(C#Cc4ccccc4)cc3)[C@@H]2C1	none
C[C@@H]1CCCCO[C@H](CN(C)C(=O)NC2CCCCC2)[C@@H](C)CN([C@H](C)CO)C(=O)c2cc(N(C)C)ccc2O1	none
COc1ccccc1-c1ccc([C@@H]2[C@@H](CO)N(C(=O)C3CCOCC3)[C@H]2C#N)cc1	IDE exosite FP -11
OC[C@@H]1[C@H](c2ccc(C#CC3(O)CCCC3)cc2)[C@@H]2CN(Cc3cccnc3)CCCCN12	none
O=C(C1CC1)N1CC(=O)N2[C@H](CO)[C@H](c3ccc(-c4ccccc4F)cc3)[C@@H]2C1	none
Cc1ccccc1-c1ccc([C@H]2[C@@H](CO)N3CCCCN(CC4CC4)C[C@H]23)cc1	IDE exosite FP -11
CCCNC(=O)N1CC(=O)N2[C@H](CO)[C@@H](c3ccc(C#Cc4ccc(F)cc4)cc3)[C@@H]2C1	none
Cc1ccc(-c2ccc([C@@H]3[C@@H](CO)N4C(=O)CN(C(=O)NC(C)C)C[C@H]34)cc2)cc1	none
N#C[C@H]1[C@H](c2ccc(-c3cncnc3)cc2)[C@@H](CO)N1C(=O)C1CCOCC1	none
O=C([C@@H]1[C@@H](CO)[C@@H]2Cn3c(cccc3=O)[C@H]1N2Cc1cocn1)N1CCCCC1	none
O=C(c1cnccn1)N1CC(=O)N2[C@H](CO)[C@@H](c3ccc(-c4ccc(F)cc4)cc3)[C@@H]2C1	none
CCCC#Cc1ccc([C@H]2[C@@H](CO)N3CCCCN(C(=O)NC4CCCC4)C[C@@H]23)cc1	none
CCS(=O)(=O)N1CCCCN2[C@H](C1)[C@H](c1ccc(-c3ccccc3F)cc1)[C@@H]2CO	none
C/C=C/c1ccc([C@H]2[C@@H](CO)N(CC3CCCC3)[C@H]2CNC(=O)NC(C)C)cc1	none
C[C@H](NC(=O)C[C@@H]1C[C@H]2c3cc(NS(=O)(=O)c4ccc(F)cc4)ccc3O[C@H]2[C@H](CO)O1)c1ccccc1	none
CC[C@H]1CC=CC[C@@H](C)Oc2ccccc2C(=O)N(C)[C@H](C)C(=O)N1 (mixture of isomers)	none
CCC(=O)NC[C@H]1[C@@H](c2ccc(C3=CCCC3)cc2)[C@@H](CO)N1C(=O)CC	none
Cc1cccc(-c2ccc([C@@H]3[C@@H](CO)N4C(=O)CN(C(=O)NC5CCCCC5)C[C@H]34)cc2)c1	IDE exosite FP -11.5
CCCC#Cc1ccc([C@@H]2[C@@H](CO)N3C(=O)CN(C(=O)Nc4ccccc4)C[C@H]23)cc1	none
O=C(c1ccc2c(c1)OCO2)N1CC(=O)N2[C@@H](CO)[C@H](c3ccc(C#Cc4ccccc4)cc3)[C@@H]2C1	IDE exosite FP -4.3
COc1ccc(C#Cc2ccc([C@H]3[C@H]4CN(C(=O)C5CCOCC5)CC(=O)N4[C@H]3CO)cc2)cc1	none
O=C(c1ccncc1)N1CC(=O)N2[C@H](CO)[C@@H](c3ccc(-c4ccccc4)cc3)[C@H]2C1	none
COc1cccc(-c2ccc([C@@H]3[C@H]4CN(C(=O)NC(C)C)CC(=O)N4[C@H]3CO)cc2)c1	IDE exosite FP -12
C[C@H]1CC=CC[C@H](c2cccc(Cl)c2)NC(=O)[C@H](Cc2ccccc2)N(C)C(=O)c2ccccc2O1 (mixture of isomers)	none
Cc1ccccc1-c1ccc([C@@H]2[C@@H](CO)N3C(=O)CN(C(=O)c4ccc(F)cc4)C[C@H]23)cc1	none
COc1cccc(C#Cc2ccc([C@@H]3[C@@H](CO)N(C(=O)C4CC4)[C@H]3C#N)cc2)c1	none
CCCC#Cc1ccc([C@H]2[C@H]3CN(C(=O)NC4CCCC4)CCCCN3[C@H]2CO)cc1	none
O=C(c1ccncc1)N1CC(=O)N2[C@H](C1)[C@@H](c1ccc(-c3cccnc3)cc1)[C@@H]2CO	IDE exosite FP -3.21
O=C(CN1CCOCC1)N1CC(=O)N2[C@H](CO)[C@@H](c3ccc(-c4cccc(F)c4)cc3)[C@@H]2C1	none
O=C(Cc1ccccc1)N1CC(=O)N2[C@H](C1)[C@@H](c1ccc(C#CCc3ccccc3)cc1)[C@@H]2CO	none
C[C@@H]1CCn2cc(nn2)COC[C@H](c2ccccc2)NC1=O	none
O=C(c1cnccn1)N1CC(=O)N2[C@@H](CO)[C@H](c3ccc(-c4cccc(F)c4)cc3)[C@@H]2C1	none
CS(=O)(=O)Nc1ccc2c(c1)[C@@H]1C[C@H](CC(=O)NCc3cc(F)ccc3F)O[C@H](CO)[C@@H]1O2	none
C/C=C/c1ccccc1[C@H]1[C@@H](CO)N(C(=O)CN2CCOCC2)[C@H]1C#N	none
CCC(=O)N1CC2(C1)[C@@H](c1ccc(-c3cccc(C)c3)cc1)[C@H](CO)N2S(C)(=O)=O	none
O=C(Nc1cccc(F)c1)N1CC(=O)N2[C@H](CO)[C@H](c3ccc(-c4ccc(F)cc4)cc3)[C@H]2C1	none
O=C(Nc1cc(F)ccc1F)N1CC(=O)N2[C@H](C1)[C@@H](c1ccc(/C=C/c3ccccc3)cc1)[C@@H]2CO	none
O=C(C[C@@H]1CC[C@@H]2[C@H](COC[C@@H](O)CN2Cc2nccs2)O1)N1CCC(Cc2ccccc2)CC1	none
CCCNC(=O)N1CC(=O)N2[C@H](CO)[C@@H](c3ccc(C#Cc4cccc(F)c4)cc3)[C@H]2C1	IDE exosite FP -3.7
COCC(=O)N1CCCCN2[C@H](C1)[C@@H](c1ccc(-c3cccc(C)c3)cc1)[C@@H]2CO	IDE exosite FP -5
Cc1noc(C)c1NC(=O)N(C)C[C@@H]1Oc2cc(C#CCN(C)C)ccc2S(=O)(=O)N([C@@H](C)CO)C[C@H]1C	none
O=C(C1CCOCC1)N1CC(=O)N2[C@@H](CO)[C@@H](c3ccc(C#Cc4cccc(F)c4)cc3)[C@@H]2C1	IDE exosite FP -4.8
CCC(=O)N1CC(=O)N2[C@@H](CO)[C@H](c3ccc(-c4ccc(C#N)cc4)cc3)[C@@H]2C1	none
COc1ccc(-c2ccc([C@H]3[C@@H](CO)N4CCCCN(C(=O)NC(C)C)C[C@@H]34)cc2)cc1	IDE exosite FP -6.29
COc1ccccc1NC(=O)N1CC(=O)N2[C@H](CO)[C@H](c3ccc(C#Cc4ccccc4)cc3)[C@@H]2C1	none
COc1ccc2c3c(n(C)c2c1)[C@H](CO)N(S(=O)(=O)c1cn(C)cn1)CC31CCN(C)CC1	none
O=C(C1CC1)N1CC(=O)N2[C@H](CO)[C@H](c3ccc(C#CCc4ccccc4)cc3)[C@H]2C1	none
CC=Cc1ccc2n(c1=O)C[C@H]1[C@H](CO)[C@@H](C(=O)N3CCOCC3)N(Cc3ccccc3)[C@@H]21 (mixture of isomers)	none
COC(=O)c1ccc(CN2CC(=O)N3[C@H](CO)[C@H](c4ccc(Br)cc4)[C@@H]3C2)cc1	none
Cc1ccc(-c2ccc([C@@H]3[C@H]4CN(C(=O)Cc5ccccn5)CC(=O)N4[C@H]3CO)cc2)cc1	none
CCCC#Cc1ccc([C@H]2[C@@H](CO)N3CCCCN(S(C)(=O)=O)C[C@@H]23)cc1	none
O=C(c1ccccc1F)N1CC(=O)N2[C@H](CO)[C@@H](c3ccc(C#Cc4ccc(F)cc4)cc3)[C@H]2C1	none
COc1ccccc1-c1ccc([C@@H]2[C@@H](C#N)N(C(=O)C3CCC3)[C@@H]2CO)cc1	IDE exosite FP -12.2
CCCC(=O)Nc1ccc2c(c1)C(=O)N(C)[C@@H]1CC[C@H](CC(=O)NCc3cccc(F)c3)O[C@@H]1CO2	none
CCC(=O)N1CC(=O)N2[C@H](CO)[C@@H](c3ccc(C#Cc4cccnc4)cc3)[C@@H]2C1	none

Screens deposited in PubChem by Broad Institute.
